Reference: PubChem BioAssay (NCI)
This is part of a sample that, as a whole, favours compounds with a hit. Of some 83,000 tested, about 20% had one in any assay.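 Percent growth is the endpoint: 0 to 100 indicates growth inhibition (40 means 60% inhibition), 0 means no net growth, and negative values indicate cell death.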 Active and inactive are the calls of the source. How the source made its calls: active means growth percent below 10; inactive means the rest.

Columns and labels:
Assay in all cases: NCI-60 one-dose screen, 48 h (100 = growth as untreated, 0 = no growth, -100 = all killed)
Conditions in all cases: 10 µM unless noted
NCI-H23 lung = system: NCI-H23 lung
NCI-H226 lung = system: NCI-H226 lung
NCI-H322M lung = system: NCI-H322M lung
HOP-62 NSCLC = system: HOP-62 NSCLC
NCI-H460 lung = system: NCI-H460 lung
HOP-92 NSCLC = system: HOP-92 NSCLC
NCI-H522 lung = system: NCI-H522 lung
A549/ATCC NSCLC = system: A549/ATCC NSCLC
786-0 renal = system: 786-0 renal
COLO 205 colon = system: COLO 205 colon

Measured: growth

COc1cc2c(cc1OC)C(C)N(S(N)(=O)=O)CC2 (stereo not drawn)
inactive: NCI-H23 lung 87.1% | NCI-H226 lung 78.8% | NCI-H322M lung 105% | HOP-62 NSCLC 80.2% | NCI-H460 lung 111% | HOP-92 NSCLC 98.6% | NCI-H522 lung 98.4% | A549/ATCC NSCLC 101% | 786-0 renal 89.3% | COLO 205 colon 111%

COC(=O)c1c(C)nc(C)c2c1C(=O)C(Br)=C(NCc1ccccc1)C2=O
active: NCI-H23 lung 5.25% | COLO 205 colon -11.8%
inactive: NCI-H226 lung 71% | NCI-H322M lung 31.4% | HOP-62 NSCLC 87.1% | NCI-H460 lung 11.7% | HOP-92 NSCLC 86.9% | NCI-H522 lung 22% | A549/ATCC NSCLC 18.2% | 786-0 renal 51.6%

CS(=O)(=O)Nc1cc(-c2ccc3ncnc(Nc4ccc5c(cnn5Cc5ccc(F)cc5)c4)c3c2)cnc1Cl
inactive: NCI-H23 lung 43.8% | NCI-H226 lung 66.8% | NCI-H322M lung 60.7% | HOP-62 NSCLC 43.5% | NCI-H460 lung 61.5% | NCI-H522 lung 43.7% | A549/ATCC NSCLC 78.7% | 786-0 renal 48.3% | COLO 205 colon 60.1%
active: HOP-92 NSCLC -17.5%

COc1ccc(-c2cc(-c3ccc(Cl)cc3)c(C#N)c(=O)n2Cc2ccc(C(=O)Nc3ccccc3N)cc2)cc1
inactive: NCI-H23 lung 77.2% | NCI-H226 lung 81.2% | NCI-H322M lung 89.3% | HOP-62 NSCLC 71.6% | NCI-H460 lung 94.6% | HOP-92 NSCLC 54.1% | NCI-H522 lung 53.9% | A549/ATCC NSCLC 109% | 786-0 renal 90.3% | COLO 205 colon 95.8%

CCN1C(=S)N(c2ccccc2)C2C1NN=c1s/c(=C3\C(=O)N(C(C)C)c4ccccc43)c(=O)n12 (stereo not drawn)
inactive: NCI-H23 lung 75.4% | NCI-H226 lung 66.7% | NCI-H322M lung 82.8% | HOP-62 NSCLC 73.4% | NCI-H460 lung 47.8% | HOP-92 NSCLC 100% | NCI-H522 lung 78.6% | A549/ATCC NSCLC 57.8% | 786-0 renal 93.7% | COLO 205 colon 89.4%

C=C(CBr)[C@@H]1CC[C@]2(C(=O)O)CC[C@]3(C)[C@H](CC[C@@H]4[C@@]5(C)CCC(=O)C(C)(C)[C@@H]5CC[C@]43C)[C@@H]12
inactive: NCI-H23 lung 85.8% | NCI-H226 lung 73.2% | NCI-H322M lung 92.2% | HOP-62 NSCLC 112% | NCI-H460 lung 81.3% | HOP-92 NSCLC 72.3% | NCI-H522 lung 46.5% | A549/ATCC NSCLC 57.7% | 786-0 renal 106% | COLO 205 colon 99.9%

CCCCCOC(=O)c1c(C)[nH]c(/C=C2\N=C(c3ccc[nH]3)C=C2OC)c1C
active: NCI-H23 lung -59.1% | NCI-H226 lung -74.8% | NCI-H322M lung -17.8% | HOP-62 NSCLC -17.8% | NCI-H460 lung 4.97% | HOP-92 NSCLC -20.5% | NCI-H522 lung -56.7% | A549/ATCC NSCLC -1.61% | 786-0 renal -16.9% | COLO 205 colon -88.2%

COC1=CC(c2ccc[nH]2)=N/C1=C\c1[nH]c(C)c(C)c1CCC(=O)OCc1ccccc1
inactive: NCI-H322M lung 54.5% | NCI-H460 lung 18.6% | A549/ATCC NSCLC 10.1%
active: NCI-H23 lung -9.49% | NCI-H226 lung -2.19% | HOP-62 NSCLC -3% | HOP-92 NSCLC -27.8% | NCI-H522 lung -38.7% | 786-0 renal -38.8% | COLO 205 colon -64.8%

COC12C=C/C(=C(/C(=O)OCc3ccncn3)C(=O)CCCCCCCCC3(OC)C=C/C(=C(/C(=O)OCc4ccncn4)C(=O)CCCCCCCC1)O3)O2
inactive: HOP-62 NSCLC 23%
active: NCI-H23 lung -37.2% | NCI-H226 lung -71.8% | NCI-H322M lung -76.5% | NCI-H460 lung 1.29% | HOP-92 NSCLC -53.6% | NCI-H522 lung -13.1% | A549/ATCC NSCLC 6.41% | 786-0 renal -71.2% | COLO 205 colon 3.33%

N=C(N)c1ccc(-c2ccc(-c3ccccc3)o2)cc1
active: NCI-H23 lung 3.73% | NCI-H226 lung -26.4% | NCI-H322M lung -37.8% | HOP-62 NSCLC -50.7% | NCI-H460 lung -73.1% | HOP-92 NSCLC -59.5% | NCI-H522 lung -82.6% | A549/ATCC NSCLC -30.1% | 786-0 renal -86% | COLO 205 colon -87.7%

C=C(C)[C@@H]1CCC[C@]2(COS(=O)(=O)c3ccc(C)cc3)CC[C@]3(C)[C@@H](CC[C@@H]4[C@@]5(C)CCCNC(C)(C)[C@@H]5CC[C@]43C)[C@@H]12
active: NCI-H460 lung -49.1% | NCI-H522 lung -41% | A549/ATCC NSCLC -12% | 786-0 renal -77.5% | COLO 205 colon -86.1%
inactive: NCI-H23 lung 25.7% | NCI-H226 lung 82.1% | NCI-H322M lung 39.7% | HOP-62 NSCLC 69% | HOP-92 NSCLC 19%

CS(=O)(=O)Nc1cncc(-c2ccc3ncnc(Nc4cncc(Cl)c4)c3c2)c1
inactive: NCI-H23 lung 80% | NCI-H226 lung 80.8% | NCI-H322M lung 71.7% | HOP-62 NSCLC 73.4% | NCI-H460 lung 103% | HOP-92 NSCLC 31.5% | NCI-H522 lung 50.2% | 786-0 renal 82.3% | COLO 205 colon 93.8%

CCCCn1c(=O)[nH]c(N)c([C@@H]2c3c([nH]c(=O)n(CCCC)c3=O)Oc3ccc4ccccc4c32)c1=O
inactive: NCI-H23 lung 13% | NCI-H226 lung 92% | NCI-H322M lung 74.9% | HOP-62 NSCLC 73.6% | NCI-H460 lung 15.4% | HOP-92 NSCLC 83.3% | NCI-H522 lung 59% | 786-0 renal 77.8% | COLO 205 colon 59.3%
